Test results from PubChem BioAssay (NCATS).
Records with an inconclusive call do not appear. Activity calls are given as the source filed them. Calls come from the whole dose curve; as a rule, active = well fitted inhibition curve with a large enough effect; inconclusive = small, poorly fitted or top-dose-only effect; inactive = no such curve, though single readings can be large or run the other way.
Potency is the fitted concentration of half-maximal effect.

Test: BET inhibitor-based combinations targeting novel dependencies in MECOM-rearranged (r) AML: OCI-AML3 cell line (AID 2202232); note: nearly all actives have a fitted effect of over 35% in size;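 for viability (% of control): plate controls were DMSO vehicle wells for no effect and wells without cells for full effect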
Conditions: CellTiter-Glo luminescence, 48 h; Potency: OCI-AML3 viability; series mostly up to 46 µM; viability (% of control): at the top concentration
In short: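 AML cell lines seeded at 500 cells/well, treated with 11-point dose curves for 48 h. Viability by CellTiter-Glo luminescence, normalised to DMSO and empty wells; activity expressed as AUC and per-cell-line Z-transformed AUC.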
For COC(=O)C1=C(C)NC(c2ncc(F)cc2F)=N[C@@H]1c1ccc(F)cc1Cl, the “viability (% of control)” value was 79.6% (inactive).
With COC1=C(OC)C(=O)C(CCCCCCCCCCO)=C(C)C1=O the Potency was 16.6 µM (active).
For Cc1onc(-c2ccccc2)c1-c1ccc(S(N)(=O)=O)cc1, the “viability (% of control)” value was 94.4% (inactive).
In the case of NC(=O)c1cccc2c(NC(CN3CCC3)c3ccc(Cl)c(C(F)(F)F)c3)ncnc12 (stereo not drawn), the Potency was 1.48 µM (active).
With C/C(O)=C(\C#N)C(=O)Nc1ccc(C(F)(F)F)cc1 the Potency was 9.34 µM (active).
With CCCCOc1ccc(CC(=O)NO)cc1 the Potency was 13.2 µM (active).
With CC(=O)Nc1ccc(C(=O)NC(C)(C)C)cc1 the “viability (% of control)” value was 64.5% (inactive).
With CC[C@H](NC(=O)[C@H](C)NC)C(=O)N1C[C@@H](O)C[C@H]1Cc1c(-c2[nH]c3cc(F)ccc3c2C[C@@H]2C[C@H](O)CN2C(=O)[C@H](CC)NC(=O)[C@H](C)NC)[nH]c2cc(F)ccc12 the “viability (% of control)” value was 103% (inactive).
For COc1cc2c(cc1O)CCN[C@]21CS[C@@H]2c3c(OC(C)=O)c(C)c4c(c3[C@H](COC1=O)N1[C@@H]2[C@H]2c3c(cc(C)c(OC)c3O)C[C@@H]([C@@H]1O)N2C)OCO4, the Potency was 0.0096 µM (active).
With COC(=O)N[C@H](C(=O)N1CCC[C@H]1c1ncc(-c2ccc(-c3ccc(-c4cnc([C@@H]5CCCN5C(=O)[C@@H](NC(=O)OC)C(C)C)[nH]4)cc3)cc2)[nH]1)C(C)C the “viability (% of control)” value was 89.4% (inactive).

Test: BET inhibitor-based combinations targeting novel dependencies in MECOM-rearranged (r) AML: MV-4-11 cell line (AID 2202233); note: nearly all actives have a fitted effect of over 45% in size;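 for viability, % of control: plate controls were DMSO for no effect and blank wells for full effect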
Conditions: MV-4-11 AML viability, CellTiter-Glo luminescence, 48 h; series mostly up to 46 µM; viability, % of control: at the top concentration
In short: (§1)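 Cells at 500/well were exposed for 48 hr to MIPE v5.0 drugs as 11-point dose curves. Viability was read by CellTiter-Glo luminescence and normalized to DMSO and empty-well controls. Activity was expressed as AUC and per-cell-line Z-AUC.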
For CN(C)c1ccc(O)c2c1C[C@H]1C[C@H]3[C@H](N(C)C)C(=O)C(C(N)=O)=C(O)[C@@]3(O)C(=O)C1=C2O, the “viability, % of control” value was 70.5% (inactive).
With CCN1C(=O)N2Cc3cc(OC)cc(OC)c3[C@@H](C)C=C2C12CCN(Cc1cc(C)cc(C)c1)CC2 the Potency was 29.5 µM (active).
In the case of O=c1cc(-c2ccc(O)c(O)c2)oc2cc(O)cc(O)c12, the Potency was 8.33 µM (active).
For Nc1nccc(-c2c(-c3ccc(F)cc3)ncn2C2CCN(Cc3ccon3)CC2)n1, the Potency was 10.5 µM (active).
For CN1CCN(c2nc(C3=C(c4c[nH]c5ccccc45)C(=O)NC3=O)c3ccccc3n2)CC1, the Potency was 1.86 µM (active).
In the case of NC(=O)c1cnc2[nH]ccc2c1NC1C2CC3C[C@H]1CC(O)(C3)C2 (stereo partly drawn), the Potency was 0.209 µM (active).
In the case of Cc1cccc(/C=N/Nc2cc(N3CCOCC3)nc(OCCc3ccccn3)n2)c1, the Potency was 7.42 µM (active).
In the case of CO[C@H]1/C=C/O[C@@]2(C)Oc3c(C)c(O)c4c(O)c(c(/C=N\N5CCN(C6CCCC6)CC5)c(O)c4c3C2=O)NC(=O)/C(C)=C\C=C\[C@H](C)[C@H](O)[C@@H](C)[C@@H](O)[C@@H](C)[C@H](OC(C)=O)[C@@H]1C, the Potency was 23.5 µM (active).
For Clc1ccc(COC(Cn2ccnc2)c2ccc(Cl)cc2Cl)cc1 (stereo not drawn), the Potency was 20.9 µM (active).
In the case of Nc1ncn([C@H]2C[C@H](O)[C@@H](CO)O2)c(=O)n1, the Potency was 0.332 µM (active).
With CC(C)n1cnc2c(NCCCCCCNC(=O)OC(C)(C)C)nc(NCCO)nc21 the Potency was 16.6 µM (active).
With Cn1cc(-c2cc(Oc3cc(F)c(NC(=O)C4(C(=O)Nc5ccccc5)CC4)cc3F)ccn2)cn1 the Potency was 0.742 µM (active).
In the case of COc1ccc(-c2ccc3c(N4CCOC[C@@H]4C)nc(N4CCOC[C@@H]4C)nc3n2)cc1CO, the Potency was 0.132 µM (active).
With COc1cc(NCc2ccc3nc(N)nc(N)c3c2C)cc(OC)c1OC the Potency was 5.9 µM (active).
With CNCCN(C)Cc1cn[nH]c1-c1ccc(OC2CC(OCCC3CCOCC3)C2)cc1 (stereo not drawn) the Potency was 20.9 µM (active).
With COC(=O)C1=C(C)NC(c2ncc(F)cc2F)=N[C@H]1c1ccc(F)cc1Cl the Potency was 18.6 µM (active).
With COc1ccc(COc2ccc(Cc3cnc(N)nc3N)cc2OC)cc1 the “viability, % of control” value was 2.25% (inactive).
In the case of Cn1ncc(NC(=O)c2nc(-c3c(F)cccc3F)sc2N)c1N1CC[C@@H](N)[C@H](F)CC1, the Potency was 2.63 µM (active).
In the case of CO[C@H]1C[C@@H]2CC[C@@H](C)[C@@](O)(O2)C(=O)C(=O)N2CCCC[C@H]2C(=O)O[C@H]([C@H](C)C[C@@H]2CC[C@@H](OCCO)[C@H](OC)C2)CC(=O)[C@H](C)/C=C(/C)[C@@H](O)[C@@H](OC)C(=O)[C@H](C)C[C@H](C)/C=C\C=CC=C1C, the Potency was 13.2 µM (active).

Test: BET inhibitor-based combinations targeting novel dependencies in MECOM-rearranged (r) AML: HNT-34 cell line (AID 2202234); note: nearly all actives have a fitted effect of over 35% in size;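 for viability (% of control): plate controls were vehicle wells for no effect and cell-free wells for full effect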
Conditions: HNT-34 AML viability, CellTiter-Glo luminescence, 48 h; series mostly up to 46 µM; viability (% of control): at the top concentration
In short: as §1
With CC(C)(O)CC[C@@H](O)[C@](C)(O)[C@H]1CC[C@@]2(O)C3=CC(=O)[C@@H]4C[C@@H](O)[C@@H](O)C[C@]4(C)[C@H]3CC[C@]12C the “viability (% of control)” value was 67.2% (inactive).
For CN(C)c1ccc(O)c2c1C[C@H]1C[C@H]3[C@H](N(C)C)C(=O)C(C(N)=O)=C(O)[C@@]3(O)C(=O)C1=C2O, the Potency was 13.2 µM (active).
With CCN1C(=O)N2Cc3cc(OC)cc(OC)c3[C@@H](C)C=C2C12CCN(Cc1cc(C)cc(C)c1)CC2 the Potency was 23.5 µM (active).
In the case of CCNc1cc(NC2CCC(O)CC2)nc(Nc2ccc3c(ccn3Cc3ccccc3)c2)n1 (stereo not drawn), the “viability (% of control)” value was 71.3% (inactive).
For NS(=O)(=O)c1ccc(NC(=S)N2CCN(C/C=C/c3ccccc3)CC2)cc1, the Potency was 18.6 µM (active).
For Cc1ccc(NC(=O)c2cccc(C(C)(C)C#N)c2)cc1Nc1ccc2ncn(C)c(=O)c2c1, the Potency was 0.662 µM (active).
For CNC(=O)CCc1cc(-c2ccc(-c3ccc(C(F)(F)F)cc3)cc2)n(-c2ccc(N3CCNCC3)cc2)n1, the Potency was 8.33 µM (active).
For Nc1nccc(-c2c(-c3ccc(F)cc3)ncn2C2CCN(Cc3ccon3)CC2)n1, the Potency was 8.33 µM (active).
With C/C(=C\C(=O)Nc1ccccc1C(=O)O)c1ccc2ccccc2c1 the “viability (% of control)” value was 103% (inactive).
In the case of NC(=O)c1cnc2[nH]ccc2c1NC1C2CC3C[C@H]1CC(O)(C3)C2 (stereo partly drawn), the Potency was 8.33 µM (active).
In the case of C=CC(=O)N1CCC[C@H](n2c(=O)n(-c3ccc(Oc4ccccc4)cc3)c3c(N)ncnc32)C1, the Potency was 16.6 µM (active).
In the case of Cn1cc(-c2cc(Oc3cc(F)c(NC(=O)C4(C(=O)Nc5ccccc5)CC4)cc3F)ccn2)cn1, the Potency was 5.25 µM (active).
In the case of Cc1onc(-c2ccccc2)c1-c1ccc(S(N)(=O)=O)cc1, the “viability (% of control)” value was 90% (inactive).
In the case of C/C(O)=C(\C#N)C(=O)Nc1ccc(C(F)(F)F)cc1, the Potency was 14.8 µM (active).
For CCCCOc1ccc(CC(=O)NO)cc1, the Potency was 20.9 µM (active).
With CC(=O)Nc1ccc(C(=O)NC(C)(C)C)cc1 the “viability (% of control)” value was 77.2% (inactive).
In the case of CNCCN(C)Cc1cn[nH]c1-c1ccc(OC2CC(OCCC3CCOCC3)C2)cc1 (stereo not drawn), the Potency was 18.6 µM (active).
With COC(=O)C1=C(C)NC(c2ncc(F)cc2F)=N[C@H]1c1ccc(F)cc1Cl the Potency was 16.6 µM (active).
In the case of Cn1ncc(NC(=O)c2nc(-c3c(F)cccc3F)sc2N)c1N1CC[C@@H](N)[C@H](F)CC1, the Potency was 2.09 µM (active).
